The results in this text go back to ChEMBL document CHEMBL1961873, “Compounds: GSK PKIS; Assays: Nanosyn kinase panel” (2012).

The target of assay [1] is Mast/stem cell growth factor receptor Kit (Homo sapiens) (UniProt P10721). The settings on record: at 1 µM.
Assay [2] deals with Mast/stem cell growth factor receptor Kit (Homo sapiens), P10721 [D816V]. The conditions noted are these: at 0.1 µM.
Assay [3] has the same test system. The settings on record: at 1 µM.
Assay [4] has as its system Mast/stem cell growth factor receptor Kit (Homo sapiens), P10721 [T670I]. The conditions noted are these: at 0.1 µM.
The test system is the same in assay [5]. The settings on record: at 1 µM.
Assay [6] concerns Mast/stem cell growth factor receptor Kit (Homo sapiens), P10721 [V560G]. The conditions noted are these: at 0.1 µM.
Assay [7] shares this test system. The settings on record: at 1 µM.
Assay [8] has as its target Tyrosine-protein kinase Lck (Homo sapiens) (UniProt P06239). The conditions noted are these: at 0.1 µM.
For assay [9] the target is unchanged. The conditions noted are these: at 1 µM.
Assay [10] concerns the target Leukocyte tyrosine kinase receptor (Homo sapiens) (UniProt P29376). The conditions noted are these: at 0.1 µM.
Assay [11] has the same target. The settings on record: at 1 µM.
The target in assay [12] is Tyrosine-protein kinase Lyn (Homo sapiens) (UniProt P07948). The settings on record: at 0.1 µM.
Assay [13] has the same target. The settings on record: at 1 µM.
For assay [14] the target is unchanged. The settings on record: at 0.1 µM. This is another data set of the same source.
Assay [15] shares this target. The conditions noted are these: at 1 µM. This is another data set of the same source.
For assay [16], the target named is T1, Tyrosine-protein kinase Mer (Homo sapiens) (UniProt Q12866).
T1 sequence (whole entry): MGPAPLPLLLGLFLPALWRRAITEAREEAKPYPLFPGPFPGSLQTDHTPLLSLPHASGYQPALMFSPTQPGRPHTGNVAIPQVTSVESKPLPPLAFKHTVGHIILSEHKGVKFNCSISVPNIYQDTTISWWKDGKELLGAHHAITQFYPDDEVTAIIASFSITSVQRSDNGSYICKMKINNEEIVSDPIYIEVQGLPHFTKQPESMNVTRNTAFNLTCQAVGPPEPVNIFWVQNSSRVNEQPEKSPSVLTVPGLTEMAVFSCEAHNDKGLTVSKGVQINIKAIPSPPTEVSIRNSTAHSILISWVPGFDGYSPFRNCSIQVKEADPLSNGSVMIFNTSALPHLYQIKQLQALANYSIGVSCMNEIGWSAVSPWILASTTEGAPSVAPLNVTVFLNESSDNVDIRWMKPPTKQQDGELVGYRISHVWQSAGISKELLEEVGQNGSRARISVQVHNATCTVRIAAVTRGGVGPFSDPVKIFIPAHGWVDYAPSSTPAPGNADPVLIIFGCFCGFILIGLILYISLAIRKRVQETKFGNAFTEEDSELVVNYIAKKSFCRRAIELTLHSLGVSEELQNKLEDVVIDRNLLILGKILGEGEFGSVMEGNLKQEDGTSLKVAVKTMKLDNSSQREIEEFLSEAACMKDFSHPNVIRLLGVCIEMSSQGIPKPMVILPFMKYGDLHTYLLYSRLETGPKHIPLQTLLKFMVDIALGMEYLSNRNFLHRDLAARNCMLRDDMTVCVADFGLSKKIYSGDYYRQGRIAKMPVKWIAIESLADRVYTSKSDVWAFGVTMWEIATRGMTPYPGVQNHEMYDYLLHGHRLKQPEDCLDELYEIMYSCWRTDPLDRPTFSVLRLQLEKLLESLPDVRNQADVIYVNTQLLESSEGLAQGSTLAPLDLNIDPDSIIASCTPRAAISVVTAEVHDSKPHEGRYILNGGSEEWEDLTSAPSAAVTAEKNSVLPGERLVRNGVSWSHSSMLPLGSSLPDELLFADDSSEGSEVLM
The settings on record: at 0.1 µM.

Assay [17] deals with T1, Tyrosine-protein kinase Mer (Homo sapiens). The settings on record: at 1 µM.
Assay [18] concerns the target Hepatocyte growth factor receptor (Homo sapiens) (UniProt P08581). The settings on record: at 0.1 µM.
Assay [19] shares this target. The settings on record: at 1 µM.
Assay [20] deals with T2, Muscle, skeletal receptor tyrosine-protein kinase (Homo sapiens) (UniProt O15146).
T2 sequence (whole entry): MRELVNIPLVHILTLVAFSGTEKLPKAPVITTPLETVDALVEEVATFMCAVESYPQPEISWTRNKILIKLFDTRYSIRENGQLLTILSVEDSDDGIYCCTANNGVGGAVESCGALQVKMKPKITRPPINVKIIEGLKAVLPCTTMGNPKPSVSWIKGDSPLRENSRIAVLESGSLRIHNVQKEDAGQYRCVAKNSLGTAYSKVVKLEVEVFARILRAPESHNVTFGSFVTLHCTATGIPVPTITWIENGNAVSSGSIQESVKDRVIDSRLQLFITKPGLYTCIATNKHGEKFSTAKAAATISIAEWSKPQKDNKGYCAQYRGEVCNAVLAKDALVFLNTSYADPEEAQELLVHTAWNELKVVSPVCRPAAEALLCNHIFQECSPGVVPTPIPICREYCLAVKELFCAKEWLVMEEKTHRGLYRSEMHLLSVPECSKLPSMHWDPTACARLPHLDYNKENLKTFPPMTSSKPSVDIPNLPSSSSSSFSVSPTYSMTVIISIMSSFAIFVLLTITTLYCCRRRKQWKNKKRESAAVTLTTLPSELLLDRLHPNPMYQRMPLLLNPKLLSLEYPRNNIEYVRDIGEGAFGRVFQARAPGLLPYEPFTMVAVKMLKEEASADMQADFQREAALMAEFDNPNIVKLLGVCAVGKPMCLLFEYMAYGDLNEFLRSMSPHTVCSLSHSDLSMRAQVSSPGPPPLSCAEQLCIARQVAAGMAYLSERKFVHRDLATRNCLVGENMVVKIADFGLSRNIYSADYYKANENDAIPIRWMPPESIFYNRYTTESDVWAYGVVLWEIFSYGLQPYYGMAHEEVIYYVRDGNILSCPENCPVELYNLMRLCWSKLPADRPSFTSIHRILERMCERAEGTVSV
The conditions noted are these: at 0.1 µM.

The structures appear in SMILES notation.

Tyrosine-protein kinase Lyn (Homo sapiens), sequence (P07948 2-512 limits assumed): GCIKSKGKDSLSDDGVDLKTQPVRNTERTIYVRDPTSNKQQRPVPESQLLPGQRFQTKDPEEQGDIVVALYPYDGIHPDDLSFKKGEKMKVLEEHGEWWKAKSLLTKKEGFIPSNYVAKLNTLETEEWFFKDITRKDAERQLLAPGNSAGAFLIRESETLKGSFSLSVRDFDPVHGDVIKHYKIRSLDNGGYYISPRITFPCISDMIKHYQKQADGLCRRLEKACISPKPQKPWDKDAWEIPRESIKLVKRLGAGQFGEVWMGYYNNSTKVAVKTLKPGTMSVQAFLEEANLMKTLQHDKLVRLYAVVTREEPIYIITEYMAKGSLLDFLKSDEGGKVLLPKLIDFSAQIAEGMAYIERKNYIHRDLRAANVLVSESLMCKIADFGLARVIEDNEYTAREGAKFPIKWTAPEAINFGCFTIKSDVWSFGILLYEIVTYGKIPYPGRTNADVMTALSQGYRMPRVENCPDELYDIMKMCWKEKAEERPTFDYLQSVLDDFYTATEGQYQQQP
Hepatocyte growth factor receptor (Homo sapiens), sequence (P08581 whole entry): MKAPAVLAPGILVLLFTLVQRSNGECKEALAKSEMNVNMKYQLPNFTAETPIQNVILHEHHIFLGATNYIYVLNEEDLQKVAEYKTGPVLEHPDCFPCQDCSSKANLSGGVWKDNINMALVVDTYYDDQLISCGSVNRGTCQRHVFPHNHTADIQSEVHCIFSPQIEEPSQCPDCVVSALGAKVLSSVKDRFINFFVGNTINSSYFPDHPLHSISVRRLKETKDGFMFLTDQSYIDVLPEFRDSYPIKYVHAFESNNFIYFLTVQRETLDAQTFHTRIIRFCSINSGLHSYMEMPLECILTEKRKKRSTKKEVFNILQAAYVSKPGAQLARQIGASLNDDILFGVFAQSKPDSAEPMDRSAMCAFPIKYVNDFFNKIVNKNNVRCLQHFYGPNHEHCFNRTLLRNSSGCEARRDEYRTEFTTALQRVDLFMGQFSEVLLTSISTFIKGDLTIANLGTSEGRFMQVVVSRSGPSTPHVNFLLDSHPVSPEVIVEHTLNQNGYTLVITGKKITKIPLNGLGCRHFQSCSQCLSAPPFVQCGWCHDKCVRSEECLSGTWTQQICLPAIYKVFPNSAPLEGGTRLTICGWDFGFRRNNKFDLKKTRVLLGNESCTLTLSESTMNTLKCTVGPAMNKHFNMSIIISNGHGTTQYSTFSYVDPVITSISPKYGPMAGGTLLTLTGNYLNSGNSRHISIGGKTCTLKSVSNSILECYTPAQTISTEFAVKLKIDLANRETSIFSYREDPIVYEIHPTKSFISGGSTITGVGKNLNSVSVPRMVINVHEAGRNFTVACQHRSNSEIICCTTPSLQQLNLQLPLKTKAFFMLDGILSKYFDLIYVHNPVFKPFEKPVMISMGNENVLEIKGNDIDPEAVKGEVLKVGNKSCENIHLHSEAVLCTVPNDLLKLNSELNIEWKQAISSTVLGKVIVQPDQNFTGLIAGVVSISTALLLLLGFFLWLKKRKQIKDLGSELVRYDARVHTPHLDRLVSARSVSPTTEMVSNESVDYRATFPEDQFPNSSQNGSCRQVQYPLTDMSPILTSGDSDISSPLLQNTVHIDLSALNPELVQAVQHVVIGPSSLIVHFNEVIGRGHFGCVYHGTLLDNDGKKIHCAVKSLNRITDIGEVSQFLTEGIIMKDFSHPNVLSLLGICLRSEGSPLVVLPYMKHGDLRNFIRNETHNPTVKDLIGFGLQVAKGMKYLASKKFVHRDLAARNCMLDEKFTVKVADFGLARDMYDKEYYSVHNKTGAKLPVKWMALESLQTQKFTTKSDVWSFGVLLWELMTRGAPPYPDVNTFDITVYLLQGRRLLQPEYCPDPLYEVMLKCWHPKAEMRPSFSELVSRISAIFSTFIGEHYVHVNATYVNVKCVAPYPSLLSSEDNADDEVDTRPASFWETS
Leukocyte tyrosine kinase receptor (Homo sapiens), sequence (P29376 whole entry): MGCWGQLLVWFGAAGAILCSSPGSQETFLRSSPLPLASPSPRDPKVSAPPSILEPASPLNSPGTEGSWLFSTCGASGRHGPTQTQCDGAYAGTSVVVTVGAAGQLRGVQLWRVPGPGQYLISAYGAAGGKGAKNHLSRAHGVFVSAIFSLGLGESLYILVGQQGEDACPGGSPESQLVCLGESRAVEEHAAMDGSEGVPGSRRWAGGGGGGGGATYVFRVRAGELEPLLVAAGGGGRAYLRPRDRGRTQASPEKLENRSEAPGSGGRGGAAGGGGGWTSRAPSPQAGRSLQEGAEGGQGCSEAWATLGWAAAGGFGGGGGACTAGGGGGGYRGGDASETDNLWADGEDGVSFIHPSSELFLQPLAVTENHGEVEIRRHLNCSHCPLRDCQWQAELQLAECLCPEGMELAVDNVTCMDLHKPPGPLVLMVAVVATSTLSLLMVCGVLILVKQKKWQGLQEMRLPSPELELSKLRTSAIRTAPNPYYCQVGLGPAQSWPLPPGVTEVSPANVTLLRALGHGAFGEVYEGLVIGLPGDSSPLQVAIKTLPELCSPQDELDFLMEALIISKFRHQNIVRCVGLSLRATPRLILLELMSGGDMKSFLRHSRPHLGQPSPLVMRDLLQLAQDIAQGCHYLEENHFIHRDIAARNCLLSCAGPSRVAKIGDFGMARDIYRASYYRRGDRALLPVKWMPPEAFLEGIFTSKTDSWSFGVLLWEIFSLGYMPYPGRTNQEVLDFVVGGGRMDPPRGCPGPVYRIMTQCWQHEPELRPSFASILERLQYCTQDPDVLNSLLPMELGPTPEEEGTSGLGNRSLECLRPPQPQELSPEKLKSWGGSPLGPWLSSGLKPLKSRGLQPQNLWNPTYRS
Mast/stem cell growth factor receptor Kit (Homo sapiens), P10721 [D816V], sequence (P10721 whole entry D816V): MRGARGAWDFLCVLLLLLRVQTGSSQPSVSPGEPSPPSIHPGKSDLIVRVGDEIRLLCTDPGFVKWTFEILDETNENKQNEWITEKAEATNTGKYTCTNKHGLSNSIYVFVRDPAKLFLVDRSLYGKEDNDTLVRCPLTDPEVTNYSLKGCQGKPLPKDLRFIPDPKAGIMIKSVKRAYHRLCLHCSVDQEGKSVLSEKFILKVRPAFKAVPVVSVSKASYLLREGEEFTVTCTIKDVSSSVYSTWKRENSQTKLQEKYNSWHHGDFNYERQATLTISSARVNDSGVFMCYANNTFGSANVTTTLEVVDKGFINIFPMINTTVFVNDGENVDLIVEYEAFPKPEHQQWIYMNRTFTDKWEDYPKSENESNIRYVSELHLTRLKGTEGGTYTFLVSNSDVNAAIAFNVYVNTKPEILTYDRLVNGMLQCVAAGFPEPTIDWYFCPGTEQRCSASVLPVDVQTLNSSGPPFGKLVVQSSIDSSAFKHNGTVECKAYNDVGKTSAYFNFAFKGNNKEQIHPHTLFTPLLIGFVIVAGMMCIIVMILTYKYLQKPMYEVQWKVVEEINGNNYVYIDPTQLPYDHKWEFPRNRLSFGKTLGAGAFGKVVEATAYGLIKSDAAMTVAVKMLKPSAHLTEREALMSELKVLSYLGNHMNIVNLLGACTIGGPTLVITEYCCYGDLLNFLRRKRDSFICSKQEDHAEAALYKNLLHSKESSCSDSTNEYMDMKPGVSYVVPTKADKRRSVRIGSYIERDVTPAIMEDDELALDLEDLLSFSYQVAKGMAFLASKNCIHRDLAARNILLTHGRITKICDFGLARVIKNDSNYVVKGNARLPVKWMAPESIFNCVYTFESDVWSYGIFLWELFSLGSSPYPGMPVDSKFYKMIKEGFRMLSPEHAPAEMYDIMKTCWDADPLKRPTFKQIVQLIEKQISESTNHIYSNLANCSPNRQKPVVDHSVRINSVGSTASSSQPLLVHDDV
Mast/stem cell growth factor receptor Kit (Homo sapiens), P10721 [T670I], sequence (P10721 whole entry T670I): as the sequence (P10721 whole entry D816V) above, with T670I, V816D counted along it
Mast/stem cell growth factor receptor Kit (Homo sapiens), P10721 [V560G], sequence (P10721 whole entry V560G): as the sequence (P10721 whole entry D816V) above, with V560G, V816D counted along it
Mast/stem cell growth factor receptor Kit (Homo sapiens), sequence (P10721 whole entry): as the sequence (P10721 whole entry D816V) above, with V816D counted along it
Tyrosine-protein kinase Lck (Homo sapiens), sequence (P06239 2-509 limits assumed): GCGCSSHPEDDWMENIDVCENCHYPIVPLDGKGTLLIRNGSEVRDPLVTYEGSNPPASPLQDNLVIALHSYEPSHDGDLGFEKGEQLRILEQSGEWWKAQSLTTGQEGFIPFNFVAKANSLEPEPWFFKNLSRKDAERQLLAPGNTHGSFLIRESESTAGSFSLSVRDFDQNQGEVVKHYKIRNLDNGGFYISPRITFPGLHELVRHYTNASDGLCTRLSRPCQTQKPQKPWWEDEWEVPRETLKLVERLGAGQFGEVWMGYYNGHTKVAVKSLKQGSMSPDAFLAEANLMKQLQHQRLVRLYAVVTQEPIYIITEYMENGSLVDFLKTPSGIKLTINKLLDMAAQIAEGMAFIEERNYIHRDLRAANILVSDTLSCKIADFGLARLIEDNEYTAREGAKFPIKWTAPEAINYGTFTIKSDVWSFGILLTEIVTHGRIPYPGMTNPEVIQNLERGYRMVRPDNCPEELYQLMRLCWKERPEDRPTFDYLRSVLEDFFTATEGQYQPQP

As for `COc1cc2ncn(-c3cc(OCCc4ccccc4)c(C(N)=O)s3)c2cc1OC`, the inhibition was 5.42% in [1]; 5.33% in assay [2]; -0.63% in assay [3]; 0.21% in assay [4]; -1.17% in assay [5]; -2.95% in assay [6]. In addition, the inhibition in assay [7] was -0.35%; in assay [8], 2.24%; in [9] it was 5.88%; in assay [10], 1.89%; in assay [11], 1.98%; in [12] it was 1.83%. Also, the inhibition in [13] amounted to 9.45%; in assay [14], 0.79%; in assay [15], 7.19%; in assay [16], 2.54%; in assay [17] it was 6.75%; in assay [18], 1.96%. Besides, the inhibition in [19] was determined as 5.5%; in assay [20], 2.9%.
For the compound `Fc1ccc(-c2ncn(C3CCNCC3)c2-c2ccnc(Oc3ccc4c(c3)OCO4)n2)cc1`, the inhibition in assay [1] was 9.68%; in assay [2], 4.71%; in assay [3] it was 5.2%; in assay [4], 3.24%; in assay [5], 3.64%; in assay [6] it was -1.09%. For the same compound, the inhibition is -0.53% in assay [7]; 3.98% in [8]; 8.64% in assay [9]; 3.89% in [10]; 8.02% in assay [11]; 5.3% in assay [12]. Further, the inhibition in [13] came to 7.55%; in assay [14], 3.33%; in assay [15], 5.4%; in assay [16], 2.7%; in [17], 5.24%; in assay [18], 2.27%. In addition, the inhibition in assay [19] was 7.4%; in assay [20], 5.07%.
For the compound `COc1cc2ncn(-c3cc(OCc4ccccc4C(F)(F)F)c(C(C)=O)s3)c2cc1OC`, the inhibition is 4.53% in [1]; 2.21% in assay [2]; 1.58% in assay [3]; 2.81% in assay [4]; 6.12% in assay [5]; -1.46% in assay [6]. In addition, the inhibition in assay [7] is 1.6%; in assay [8], 4.22%; in [9], 9.66%; in assay [10] it was 2.03%; in assay [11], 3.33%; in assay [12] it was 3.36%. The inhibition in assay [13] is 6.9%; in assay [14] it was 4.22%; in [15], 6.9%; in [16], -0.14%; in assay [17], 4.1%; in assay [18], 1.74%. Moreover, the values for the inhibition in assay [19] and in assay [20] were 13.5% and 2.48%, respectively.
Consider `COc1ccc2cc(-c3c(-c4ccncc4)nc(-c4ccc(S(C)(=O)=O)cc4C)n3C)ccc2c1`, for which the inhibition in [1] came out at 4.85%; in assay [2], 1.65%; in [3] it was 4.38%; in [4], 2.6%; in [5], 4.5%; in [6], 1.82%. Moreover, the inhibition is -0.08% in [7]; 1.82% in assay [8]; 8.97% in [9]; 3.22% in assay [10]; 5.96% in [11]; 6.65% in assay [12]. The inhibition in assay [13] worked out at 22.3%; in assay [14] it was 3.79%; in assay [15] it was 16.7%; in [16] it was 2.19%; in assay [17], 9.48%; in assay [18], 2.55%. In addition, the results for the inhibition in assay [19] and in assay [20] were 4.21% and 3.24%, respectively.
`NS(=O)(=O)c1ccc(Nc2cc(-c3ccc(O)c(F)c3)n[nH]2)cc1`: the inhibition in assay [1] is 86.4%; in assay [2], -3.97%; in assay [3] it was -1.47%; in [4] it was -0.5%; in assay [5] it was 20.2%; in [6], 8.78%. Also, the inhibition in assay [7] is 55.9%; in assay [8] it was -0.68%; in assay [9] it was 7.91%; in assay [10], -0.58%; in assay [11], 0.7%; in assay [12] it was 2.66%. The inhibition in assay [13] worked out at 20%; in [14] it was 0.57%; in assay [15] it was 17.4%; in [16], 1.99%; in [17] it was 13.4%; in assay [18], 0.07%. In addition, the inhibition was -2.91% in assay [19] and 5.85% in [20].
On to `C[C@@H](Oc1cc(-n2cnc3ccc(OC4CCN(C)CC4)cc32)sc1C(N)=O)c1ccccc1Cl`, for which the inhibition was 5.22% in assay [1]; 1.72% in [2]; 6.14% in assay [3]; 1.3% in [4]; 6.17% in [5]; -4.05% in [6]. For the same compound, the inhibition in assay [7] is -2.87%; in [8] it was -0.67%; in assay [9], 4.21%; in assay [10], 4.01%; in assay [11], 4.72%; in [12] it was 3.54%. For the same compound, the inhibition is 6.86% in assay [13]; 1.68% in [14]; 5.6% in [15]; 2.77% in assay [16]; 9.07% in assay [17]; 7.84% in assay [18]. Moreover, the inhibition is 5.01% in assay [19] and 7.63% in assay [20].
